Data on 40 compounds can be found in PubChem BioAssay (NCI).

Structures are written as SMILES. About 83,000 compounds went through this panel and 20% of them were active in at least one assay; those are over-represented in the sample as a whole.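 Cell lines were cultured in 96-well plates, exposed to a single compound concentration, and assessed for percent growth 48 hours later.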 Activity calls are given as the source filed them.

For the assay, the system named is SR leukemia. Nature of the assay: NCI-60 one-dose screen, 48 h (100 = growth as untreated, 0 = no growth, -100 = all killed). The settings on record: 10 µM. As to the method: Growth inhibition of the SR human tumor cell line is measured as a screen for anti-cancer activity. Cells are grown in 96 well plates and exposed to the test compound for 48 hours. Compounds are tested at a single concentration, which is 10^-5 M for most compounds. The reported endpoint is percent growth (GI% or GIPRCNT), where numbers from 0 - 100% represent growth inhibition, and numbers from -100% - 0 represent cell death. For example, a value of 40 represents 60% growth inhibition. A value of 0 means no net growth occurred over the course of the experiment. A value of -40 indicates 40% of cells at the beginning of the experiment died by the end of the experiment. A value of -100 means all cells are dead at the end of the experiment.
NCI-60 Human Tumor Cell Lines Screen was performed using the standard one-dose NCI protocol, which is described in more detail at https://dtp.cancer.gov/discovery_development/nci-60/default.htm.
Compounds with GIPRCNT values below 10 were considered active. Activity score was based on GIPRCNT using the following formula: […]
Score is 0 for GIPRCNT values of 100 or above, 50 for GIPRCNT values of 0, and 100 for GIPRCNT values of -100.
Take `S=C(SSC(=S)N(c1ccccc1)c1ccccc1)N(c1ccccc1)c1ccccc1`: the growth was 92.6% (inactive).
Then `Nc1ccc(-c2cccs2)cc1NC(=O)c1ccc(CCCC(=O)Nc2ccc(C3CC3N)cc2)cc1` (stereo not given), with -10.5% (active); and `COc1cc(C)ccc1Oc1nc(Nc2ccc(N3CCOCC3)cc2)ncc1NC(=O)Nc1cc(C(F)(F)F)cc(C(F)(F)F)c1`, with 28.3% (inactive); and `CC(=O)Nc1ccc2c(c1)C(=O)c1cccc(C(=O)O)c1-2`, with 123% (inactive).
Then `O=C(CSc1nccc(Nc2cccc3ccccc23)n1)c1ccc(Cl)cc1`, with 90.9% (inactive).
Take `Cc1cc(CC(C)CC(C)(C)C)n(O)c(=O)c1` (stereo not given) (tested in a mixture with another compound): the growth was 2.72% (active).
The figure for `COc1cc(-c2nn(-c3ccc(NC(=O)NCCCNC(=O)c4ccccc4)cc3)cc2-c2ccncc2)ccc1Cl` is 20.2% (inactive); for `Nc1cc(Br)c(-c2nn3c(CCC(=O)c4nc5ccccc5[nH]4)nnc3s2)c(Br)c1` it is 88.1% (inactive); for `CC(C1=C(CN(C(=O)Cc2cn(-c3ccccc3)nc2-c2ccc(Cl)cc2)C(C)C)Cc2ccccc21)c1ccccn1` (stereo not given) it is 37.4% (inactive).
Then `C=CCNCCN1C(=O)c2ccc3c4c(ccc(c24)C1=O)C(=O)N(CCNCC=C)C3=O`, with -8.69% (active).
The figure for `O=C(CCn1cnc2c(cc(-c3ccccc3)n2-c2ccccc2)c1=O)Nc1ccc(F)cc1` is 72.3% (inactive).
`N#Cc1c(N)nc(-c2cc(F)cc(C(F)(F)F)c2)nc1-c1ccccc1F`: the growth was 23.6% (inactive).
Then `CCOC(=O)c1cc(C(=O)c2cc(OC)cc(OC)c2)n2nc(C)ccc12`, with 18.4% (inactive).
Then `NS(=O)(=O)Oc1ccc(-c2ccc3sccc3c2)cc1`, with 115% (inactive); and `CC1=NN(C(=O)c2nn(-c3ccc(Cl)cc3)cc2O)C(=O)C1`, with -39.3% (active); and `COc1ccc(-c2onc(N)c2-c2cc(OC)c3c(c2)OCO3)cc1`, with 9.86% (active).
Turning to `O=C(NCCCNS(=O)(=O)c1ccc(Cl)cc1)Nc1ccc(-n2cc(-c3ccncc3)c(-c3ccc(Cl)c(O)c3)n2)cc1`, the growth was 17% (inactive).
In the case of `CCOC(=O)c1sc2ncnc(Nc3ccc4c(cnn4C(=O)Nc4ccccc4)c3)c2c1C`, the growth is 27.9% (inactive).
The figure for `COc1cc(-c2nn(-c3cccc(NC(=O)CCNc4ccc(N5CCOCC5)cc4)c3)cc2-c2ccncc2)ccc1Cl` is 5.07% (active); for `CCNc1nc(C(F)(F)F)nc2c1sc(=S)n2-c1ccccc1` it is 83.5% (inactive); for `Cc1ccc(NCCN(C)CC(C)O)c2c(=O)c3ccccc3sc12` (stereo not given) it is 2.49% (active).
The figure for `Cc1cn(-c2cccc(NC(=O)c3ccc(C)c(Nc4nccc(-c5cccnc5)n4)c3)c2)cn1` is 1.26% (active); for `CCOC(=O)CSc1nc(-c2cc(OC)ccc2OC)cc(-c2ccc(OC)cc2)c1C#N` it is 69.7% (inactive).
The figure for `C[C@@H](C[C@H](CCO)c1ccccc1)c1ccc2ccccc2c1` is -41.4% (active).
`C[C@]12CC[C@@H]3c4ccc(O)cc4CC[C@H]3[C@@H]1CC[C@@H]2NS(=O)(=O)c1ccc(C(F)(F)F)cc1`: the growth was 18.9% (inactive).
As to `O=S(=O)(Oc1ccc(-c2ccc3sccc3c2)cc1)c1ccccc1`, the growth was 105% (inactive).
The figure for `COc1cccc(CNc2cccc3cn[nH]c23)c1O` is 103% (inactive).
Take `CN(C)CCOc1cccc(NC2=C(Cl)C(=O)C(Nc3cccc(OCCN(C)C)c3)=C(Cl)C2=O)c1`: the growth is -18.2% (active).
The figure for `COc1ccc(-c2csc(NC(=O)c3ccc(Cc4n[nH]c(=O)c5cccnc45)cc3)n2)cc1` is 118% (inactive); for `O=C(CCC(C(=O)c1ccccc1)c1ccccc1)c1ccccc1` (stereo not given) it is 25.5% (inactive).
Then `COc1cccc2ccc(CC(O)(c3ccccc3)c3ccccc3)nc12`, with 82.3% (inactive).
Then `O=C(/C=C/C=C/c1c(C2CC2)nc2ccccc2c1-c1ccc(F)cc1)c1cccs1`, with -6.7% (active); and `O=C(O)c1cn(C2CC2)c2cc(N3CCN(C(=O)c4cc(-c5ccc(Cl)cc5)nc5ccccc45)CC3)c(F)cc2c1=O`, with 47.4% (inactive); and `COc1ccc2cc(-c3nc4ccccc4s3)c(Cl)nc2c1OC`, with 87.6% (inactive).
Regarding `CN1CCc2c(sc3nc4n(-c5ccc(Cl)cc5)cnn4c(=O)c23)C1`, the growth is 120% (inactive).
Take `COCCn1cc(-c2nc(-c3cccnc3)cs2)c2cc(F)ccc21`: the growth is 63.5% (inactive).
The figure for `COc1ccc(C2CC(c3cccs3)=NN2c2ccc(S(N)(=O)=O)cc2)cc1` (stereo not given) is 83% (inactive); for `CN(C)CCCSc1ccccc1NC1=C(Cl)C(=O)C(Nc2ccccc2SCCCN(C)C)=C(Cl)C1=O` it is 2.97% (active).
The figure for `Cc1cc(=O)n2nnc3cc(C(F)(F)F)ccc3n12` is 104% (inactive); for `COc1cc(-c2nn(-c3cccc(NC(=O)CCN4CCN(c5ccccc5)CC4)c3)cc2-c2ccncc2)ccc1Cl` it is 4.54% (active).
